# Experimental data reported in PubChem BioAssay (NCATS).
# Inconclusive results are not listed. Activity calls are given as the source filed them. The call rests on the fitted dose curve; in most records, active means well fitted inhibition curve with a large enough effect; inconclusive means small, poorly fitted or top-dose-only effect; inactive means flat fitted curve, though single readings scatter.
# Test system: P94_40
# Test: qHTS profiling for inhibitors of Plasmodium falciparum proliferation (AID 504749); further: nearly all actives have a fitted effect of over 60% in size
# Details: P. falciparum in erythrocytes, SYBR Green DNA, 72 h; series mostly up to 28.7 µM
# Summary of the method: (§1)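 P. falciparum-infected erythrocytes (0.3% parasitemia, 2.5% hematocrit final) were exposed to compounds for 72 h at 37 C in 5% CO2, then lysed with SYBR Green buffer overnight at room temperature; parasite DNA fluorescence was normalized to artemisinin and DMSO controls.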
# Potency means the concentration at half of the fitted maximal effect.
row,SMILES,Potency
1,CCCCCCCCCCCCCCCC[n+]1ccccc1,8.91 µM (active)
2,Nc1ncnc2nc[nH]c12,inactive
3,O=C(Nc1ccc(Cl)cc1)Nc1ccc(Cl)c(Cl)c1,2.82 µM (active)
4,CN1CCC(Nc2ncc3ncnc(Nc4ccc(F)c(Cl)c4)c3n2)CC1,8.91 µM (active)
5,CCCCCCCCCCCCCCCC[N+](C)(C)Cc1ccccc1,1.58 µM (active)
6,CCCCCCCCCCCCCC[N+](C)(C)C,6.31 µM (active)
7,Nc1c2ccccc2nc2ccccc12,5.62 µM (active)
8,O=S(=O)(O)c1ccc2nc(-c3ccccc3)[nH]c2c1,inactive
9,CC(NCCC(c1ccccc1)c1ccccc1)c1ccccc1 (stereo unspecified),11.2 µM (active)

# Test system: PAD
# Test: as above
# Details: P. falciparum in erythrocytes, SYBR Green DNA, 72 h; series mostly up to 28.7 µM
# Summary of the method: as §1
row,SMILES,Potency
1,CCCCCCCCCCCCCCCC[n+]1ccccc1,12.6 µM (active)
2,Nc1ncnc2nc[nH]c12,inactive
3,O=C(Nc1ccc(Cl)cc1)Nc1ccc(Cl)c(Cl)c1,2.24 µM (active)
4,CCCCCCCCCCCCCCCC[N+](C)(C)Cc1ccccc1,5.62 µM (active)
5,CCCCCCCCCCCCCC[N+](C)(C)C,10 µM (active)
6,O=[N+]([O-])c1ccc(O)c2ncccc12,inactive
7,Nc1c2ccccc2nc2ccccc12,7.94 µM (active)
8,O=S(=O)(O)c1ccc2nc(-c3ccccc3)[nH]c2c1,inactive
9,CC(NCCC(c1ccccc1)c1ccccc1)c1ccccc1 (stereo unspecified),12.6 µM (active)
10,CN1CCCN(C(c2ccccc2)c2ccc(Cl)cc2)CC1 (stereo unspecified),5.62 µM (active)

# Test system: PC15
# Test: as above
# Details: P. falciparum in erythrocytes, SYBR Green DNA, 72 h; series mostly up to 28.7 µM
# Summary of the method: as §1
row,SMILES,Potency
1,CCCCCCCCCCCCCCCC[n+]1ccccc1,10 µM (active)
2,Nc1ncnc2nc[nH]c12,inactive
3,O=C(Nc1ccc(Cl)cc1)Nc1ccc(Cl)c(Cl)c1,2.51 µM (active)
4,CCCCCCCCCCCCCCCC[N+](C)(C)Cc1ccccc1,7.94 µM (active)
5,O=[N+]([O-])c1ccc(O)c2ncccc12,inactive
6,Nc1c2ccccc2nc2ccccc12,11.2 µM (active)
7,O=S(=O)(O)c1ccc2nc(-c3ccccc3)[nH]c2c1,inactive
8,CC(NCCC(c1ccccc1)c1ccccc1)c1ccccc1 (stereo unspecified),11.2 µM (active)

# Test system: PC26
# Test: as above
# Details: P. falciparum in erythrocytes, SYBR Green DNA, 72 h; series mostly up to 28.7 µM
# Summary of the method: as §1
row,SMILES,Potency
1,CCCCCCCCCCCCCCCC[n+]1ccccc1,12 µM (active)
2,Nc1ncnc2nc[nH]c12,inactive
3,O=C(Nc1ccc(Cl)cc1)Nc1ccc(Cl)c(Cl)c1,1.51 µM (active)
4,CCCCCCCCCCCCCCCC[N+](C)(C)Cc1ccccc1,9.53 µM (active)
5,CCCCCCCCCCCCCC[N+](C)(C)C,6.01 µM (active)
6,O=[N+]([O-])c1ccc(O)c2ncccc12,inactive
7,Nc1c2ccccc2nc2ccccc12,15.1 µM (active)
8,O=S(=O)(O)c1ccc2nc(-c3ccccc3)[nH]c2c1,inactive
9,CC(NCCC(c1ccccc1)c1ccccc1)c1ccccc1 (stereo unspecified),8.49 µM (active)
